Measured values published in ChEMBL document CHEMBL3988442, “University of Dundee, Small-Polar-MMV Screening Library” (2021).

The compounds below were run against AMP-activated protein kinase, AMPK (Homo sapiens) (UniProt P54646+O43741+P54619+Q9UGJ0+Q9Y478+Q13131+Q9UGI9) (assay: AMP-dependent Kinase enzyme assay. An in vitro enzyme assay that detects ADP turnover that is directly proportional to AMPK activity. This uses naive AMPK that is activated during the assay with MK-8722). Conditions: 30 µM.
Assay type: functional
Set-up: scale not given: direction of the effect not stated beside the values
Work on O=C1CN(Cc2cn(C3CCN(C4CSCCSC4)CC3)nn2)CCN1 yielded a Percent Effect of -9.53%. Compound CC(C)N1CCC(CC(=O)NCCc2cc(O)ncn2)CC1 has a Percent Effect of -10.1%. Work on Cc1ccc(-n2cc(CN3CCOCC(CN(C)C)C3)cn2)cc1C (stereo not given) yielded a Percent Effect of 8.42%. O=c1ccc(S(=O)(=O)N2CCCC2)cn1CC1CCCCO1 (stereo not given) showed a Percent Effect of 6.91%. Compound CCC(C)NC(=O)c1sccc1-n1cnnn1 (stereo not given) has a Percent Effect of 9.35%. In the case of CCC(=O)Nc1cccc(OCC(=O)N2C[C@H]3CC[C@H]2C3)c1, the Percent Effect was -10.8%. CC(C)(C)NC(=O)CNc1ncccn1 was tested, and the Percent Effect was 91.2%. In the case of CCc1ccsc1C(=O)NC(C#N)CC (stereo not given), the Percent Effect was 2.87%. Work on Cc1cnn(CCCNC(=O)NCCS(=O)(=O)Nc2ccccc2)c1 yielded a Percent Effect of 13.3%. CC(=O)Cn1c(C)cc(=O)c2cc(F)ccc21 gave a Percent Effect of 10.5%. In the case of CCn1cnnc1CNC(=O)N1CCOC(c2ccccc2Cl)C1 (stereo not given), the Percent Effect was 0.771%. In the case of COCC(O)CNC(=O)c1cc(COc2ccc3c(c2)CCCC3)on1 (stereo not given), the Percent Effect was -0.134%. In the case of O=C(CCC1CCCO1)NCCN1CCCCC1 (stereo not given), the Percent Effect was -1.67%. O=C(CN1CCCC(c2ccn[nH]2)C1)N1CCCc2ccccc21 (stereo not given) was tested, and the Percent Effect was -2.2%. COc1ccc(NC(=O)Cc2c(C)nn(C)c2C)cc1F gave a Percent Effect of 1.16%. C=C(C)CN(CC)C(=O)CN1CCCC1C(=O)N(C)C (stereo not given) was tested, and the Percent Effect was 3.77%. Cc1cc(CNS(=O)(=O)CCCC#N)ccc1N(C)C showed a Percent Effect of -7.86%. Compound CCSCCn1cc(-c2ncc[nH]2)nn1 has a Percent Effect of -2.81%. Oc1ccc(Br)c(CNc2cccc(-c3nnc[nH]3)c2)c1 showed a Percent Effect of 23.8%. Cc1ccsc1C(CNC(=O)c1cc(=O)[nH]c(=O)[nH]1)N(C)C (stereo not given) showed a Percent Effect of 3.78%. O=C(Nc1cccc(C(=O)OCC2CCCN2)c1)c1ccoc1 (stereo not given) showed a Percent Effect of 0.474%. In the case of Cc1ccc(C(=O)NC2CCCN(CC(N)=O)C2)c(=O)[nH]1 (stereo not given), the Percent Effect was 2.52%. In the case of COC(=O)C(NC(=O)c1cc(C)ccc1C)c1cccnc1 (stereo not given), the Percent Effect was 1.93%. Work on Cn1ccc(C(=O)N2CCCC2c2cc(CCO)[nH]n2)n1 (stereo not given) yielded a Percent Effect of 21.2%. NC(=O)c1csc(N2C[C@@H](CN3CCCCC3)[C@@H](CO)C2)n1 gave a Percent Effect of -3.06%. For CCc1nnc(CS(=O)(=O)c2ccc(C)cc2)n1C, the Percent Effect was 6.29%. With Cc1cc(C(=O)N(C)CCN(C)C(=O)OC(C)(C)C)oc1C the Percent Effect was 5.9%. Work on Cc1cc(C)n(C2CN(CCC(N)=O)C2)n1 yielded a Percent Effect of -0.505%. COCC(=O)NCCc1nc2cc(-c3ccc(OC)cc3)ncn2n1 showed a Percent Effect of 8.07%. O=C(NC1CCCCC1)N1CCC(n2cc(-c3ccccn3)nn2)CC1 gave a Percent Effect of -1.68%. Compound CN1CCCN(c2ccc(F)cc2CNC(=O)c2cccnc2)CC1 has a Percent Effect of 38.2%. Compound NCC(CO)Cc1cccc(OC(F)(F)F)c1 (stereo not given) has a Percent Effect of -3.22%. With CC(C)[C@H]1CN(Cc2ccccn2)C[C@@H]1NC(=O)CCS(C)(=O)=O the Percent Effect was 9.37%. Cc1nn(C)c(C)c1C1COCCN1C(=O)CSC(C)(C)C (stereo not given) gave a Percent Effect of -7.18%. With CCNC(=O)c1ccc(NC(=O)N(C)Cc2cccn2C)c(C)c1 the Percent Effect was 12.2%. Cn1nc2c(c1NC(=O)c1ccc(Cl)s1)CCC2 showed a Percent Effect of 0.899%. Work on CC(=O)N1CCCC(C(=O)NCCc2ccc(F)c(Br)c2)C1 (stereo not given) yielded a Percent Effect of 9.28%. Compound O=C(C1CCCCN1Cc1nccn1CC(F)(F)F)N1CCCC1 (stereo not given) has a Percent Effect of -9.13%. In the case of C[C@@H]1CN(Cc2nc(C(N)=O)no2)CC[C@@]1(O)C1CCOCC1, the Percent Effect was 5.22%. In the case of Cc1ccc(-c2nc(C(=O)N(C)CC(=O)N3CCCC3)cs2)c(C)c1, the Percent Effect was 1.55%.
